Source: PubChem
In the library only some 7.4% were active in any assay of this set; here they are far more common.
Rab9 promoter act: qHTS Assay for Rab9 Promoter Activators. Potency, µM (highest dose often 9.22 µM), usual class: activators. AID 485297, 2010. 320,000 compounds, 2.8% hits. Huh7 Rab9 promoter-luciferase reporter, luminescence, 24 h; also: nearly all actives have a fitted effect of over 60% in size
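Quantitative HTS format; Huh7 Rab9-luciferase reporter cells (1500/well) receive compound 2 h post-plating, incubate 24 h at 37 °C, then get luciferase reagent for 10 min before luminescence reading.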
SMN2 splice enh: qHTS Assay for Enhancers of SMN2 Splice Variant Expression. Potency, µM (top dose mostly 46.1 µM), actives largely listed as activators. HEK293 SMN2-luciferase splicing reporter, luminescence, 30-36 h. 210,000 compounds, 2.8% hits; also: nearly all actives have a fitted effect of over 55% in size
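HEK293 cells carry an SMN2 […]–luciferase reporter in which exon 7 inclusion puts luciferase in frame. Cells were plated 10-12 h before compound addition, then incubated 30-36 h at 37C. ONE-Glo luminescence was read; sodium butyrate at 4.5 mM final served as control.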
FLuc modulator: qHTS profiling assay for firefly luciferase inhibitor/activator using purifed enzyme and Km concentrations of substrates (counterscreen for miR-21 project); Potency, µM (doses to about 57.5 µM), most hits filed as inhibitors; AID 588342, 2011; 360,000 compounds, 6.9% hits; Luciferin 4-monooxygenase (Photinus pyralis), P08659; purified FLuc, Km substrates, luminescence inhibition; also: nearly all actives have a fitted effect of over 55% in size
Target sequence (P08659 whole entry, looked up): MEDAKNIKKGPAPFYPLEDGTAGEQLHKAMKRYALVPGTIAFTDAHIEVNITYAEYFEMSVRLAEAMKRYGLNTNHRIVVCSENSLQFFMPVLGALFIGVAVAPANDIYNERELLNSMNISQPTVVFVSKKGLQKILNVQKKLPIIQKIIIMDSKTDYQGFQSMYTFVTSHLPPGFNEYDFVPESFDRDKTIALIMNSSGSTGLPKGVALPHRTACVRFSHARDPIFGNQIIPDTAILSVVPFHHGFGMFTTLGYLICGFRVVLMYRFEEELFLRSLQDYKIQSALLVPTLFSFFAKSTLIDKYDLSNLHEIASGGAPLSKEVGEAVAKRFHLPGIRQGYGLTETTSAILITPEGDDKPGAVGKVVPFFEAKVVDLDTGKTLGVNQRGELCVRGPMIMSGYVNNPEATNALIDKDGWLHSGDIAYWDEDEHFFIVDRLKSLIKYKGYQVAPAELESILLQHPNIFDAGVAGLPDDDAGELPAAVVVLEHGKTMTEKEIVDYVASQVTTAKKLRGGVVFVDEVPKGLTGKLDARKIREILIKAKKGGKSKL
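Purified P. pyralis luciferase, 10 nM final, with Km-level 10 uM D-luciferin and 10 uM ATP in 50 mM Tris acetate pH 7.5, 10 mM Mg acetate, 0.01% Tween-20, 0.05% BSA; 6-point qHTS titration about 60 µM downward; luminescence read.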
NPC1 prom act: qHTS Assay for NPC1 Promoter Activators; Huh7 NPC1 promoter luciferase reporter, 24 h; Potency, µM (doses to about 9.22 µM), hits mostly activators; 320,000 compounds, 2.4% hits; AID 485313, 2010; also: nearly all actives have a fitted effect of over 60% in size
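Readout is luciferase luminescence, reflecting NPC1 promoter activation in stably transfected Huh7 cells after 24 h compound exposure at 37 °C in reduced-serum medium with 10% FBS.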
ELG1 genotox: qHTS screen for small molecules that induce genotoxicity in human embryonic kidney (HEK293T) cells expressing luciferase-tagged ELG1. Potency, µM (doses to about 46 µM), usual class: activators. HEK293T ELG1-luciferase reporter, luminescence, 16 h. 330,000 compounds, 1.3% hits; also: nearly all actives have a fitted effect of over 60% in size
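Luminescence read-out: rising ELG1-luciferase signal, reflecting elevated ELG1 protein under genetic stress, flags genotoxic compounds. Cells were treated for 16 hr at 37 °C before ONE-Glo detection.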
Luc counter: Counterscreen for Luciferase (Kinase-Glo TM) Inhibition; Potency, µM (titrated, usually from 38.3 µM), usual class: inhibitors; Kinase-Glo luciferase, ATP luminescence, 8 min; 200,000 compounds, 0.28% hits; also: nearly all actives have a fitted effect of over 60% in size
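Luminescence was the read-out, taken after 8-minute incubation at ambient temperature. Luciferase turned over luciferin with 10 uM ATP in imidazole pH 7.2 buffer containing KCl, MgCl2, Tween 20 and BSA.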
A number is an active result; n = inactive; u = inconclusive; x = no result given; [ ] = another dose, or the depositor's remark. Calls follow the shape of the dose curve; as a rule, active = well fitted curve in the direction sought with a large enough effect; inconclusive = small, poorly fitted or top-dose-only effect, or another doubt; inactive = no such curve, though single readings can be large; an effect the other way counts as inactive or inconclusive.

SMILES | Rab9 promoter act | SMN2 splice enh | FLuc modulator | NPC1 prom act | ELG1 genotox | Luc counter
O=C(OCc1nc2ccccc2s1)C1CCN(S(=O)(=O)c2cccs2)CC1 | n | n | 13µM | n | 11µM | n
Cc1ccccc1-c1nnc(SCC(=O)N2CCCC2)o1 | u | x | 17µM | u | u | x
O=C(CNc1ccccc1OC(F)F)N1CCc2ccccc21 | 3.2µM | 14µM | u | 3.2µM | u | n
Cc1occc1C(=O)NNC(=O)c1ccccc1[N+](=O)[O-] | n | x | n | n | n | x
O=C(CSc1nc2ncccc2[nH]1)c1ccc2c(c1)OCO2 | u | x | n | u | n | x
Cc1ccc(N2C(=O)CS(=O)(=O)C23C(=O)N(Cc2ccccc2C)c2ccccc23)cc1Cl (configuration not stated) | x | x | n | x | x | x
CC1CCN(C(=O)CN2c3cccc4cccc(c34)S2(=O)=O)CC1 | n | x | n | n | n | x
CC1CCN(CCCn2c(=S)[nH]c3c(sc4ccccc43)c2=O)CC1 | n | n | 15µM | n | n | n
COc1ccc(S(=O)(=O)N/N=C(/C)c2cccc(NC(=O)c3ccccc3Cl)c2)cc1 | n | n | 26.9µM | n | n | n
O=[N+]([O-])c1ccc(NC(=S)N/C(=N/CS(=O)(=O)c2ccccc2)c2ccccc2)cc1 | n | n | u | n | u | n
CCOc1ccc(C(=O)NCC(=O)NCC2CCCCC2)cc1OCC | n | x | n | n | n | x
O=c1[nH]c(=O)c2cc([N+](=O)[O-])cc([N+](=O)[O-])c2[nH]1 | n | n | u | n | n | n
O=C(Nc1ccc2c(c1)CCC2)Nc1ccc(F)cc1F | 0.794µM | x | u | 1.26µM | u | x
Cc1cccc(C(=O)Nc2ccc(-c3nc4cc(C(C)C)ccc4o3)cc2)c1 | x | n | u | x | x | x
Cc1cc2c(cc1C)CN(c1ccccc1)C2 | 1µM | x | 0.67µM | 1.1µM | 2.3µM | x
COc1ccccc1C(=O)Nc1ccc2c(c1)CCCN2C(=O)c1cccs1 | n | x | 17µM | n | n | x
CCc1ccccc1NC(=O)NC1CCCCC1 | n | n | n | n | n | n
Cc1ccc(C(=O)Nc2nnc(S(=O)(=O)N3CCOCC3)s2)cc1 | u | x | n | n | n | x
Nc1cc(-c2ccc(Br)cc2)[nH]n1 | n | n | u | n | n | n
O=C(COC(=O)Cc1ccc(S(=O)(=O)N2CCOCC2)s1)Nc1ccc(OC(F)F)cc1 | x | x | x | x | n | x
O=C(COc1ccccc1)NNC1=NS(=O)(=O)c2ccccc21 | n | n | 24µM | n | n | n
O=C(CCl)Oc1ccc2occ(C(=O)c3cccs3)c2c1 | u | n | 23.9µM | n | 11.6µM | n
CSc1nc2ccc(NC(=O)c3ccc(F)c(F)c3)cc2s1 | u | 16µM | u | u | u | n
COC(=O)c1ccc(/C=C2\N=C(SC)SC2=O)cc1 | n | x | n | n | n | x
CCn1cnc2sc(C(=O)Oc3cccc(C)c3)c(C)c2c1=O | u | n | u | u | 18µM | n
SMILES | Rab9 promoter act | SMN2 splice enh | FLuc modulator | NPC1 prom act | ELG1 genotox | Luc counter
Nc1ccc(-c2cc(N)n(-c3ccccc3)n2)cc1 | u | u | u | n | n | n
CNC(=S)Nc1cccc(C(=O)O)c1 | n | n | n | n | n | n
CCCCc1ccc(NC(=O)CC(C)(C)C)cc1 | u | x | 15µM | u | n | n
Cc1ccc(N(CC(=O)Nc2cccc(C)c2)S(=O)(=O)c2cccc3nonc23)cc1 | n | x | n | n | n | x
Cc1ccccc1CCNC(=O)c1ccc2c(c1)nc1n2CCC(C)C1 (configuration not stated) | x | x | 8.5µM | x | x | x
CN(C)c1ccc(NC2=C(Cl)C(=O)c3ccccc3C2=O)cc1 | n | n | 7.57µM | n | u | n
COc1ccc(CNc2ncnc3c2[nH]c2ccccc23)cc1 | n | x | u | n | n | x
Cc1cc(C(=O)NCc2ccccc2)c2c(C)nn(-c3cccc(Cl)c3C)c2n1 | x | x | n | x | x | x
COc1ccc(C(=O)n2nc(-c3ccco3)nc2NCc2cccs2)cc1OC | x | n | u | x | x | x
CCCC(=O)c1ccc(N2CCN(C(=O)OCC)CC2)c(F)c1 | n | n | n | n | n | n
CSc1ccccc1NC(=O)Nc1cccc(Cl)c1 | n | n | 23.9µM | n | n | n
CC(C)(C)N=Cc1cc(-c2ccccc2)sc1O | 2.24µM | n | 5.36µM | 2.82µM | 9.2µM | n
Cc1cc(C)c(NC(=O)CNC(=O)COC(=O)C2=COCCO2)c(C)c1 | n | x | n | n | n | x
O=C(Nc1ccccc1)N1CC2(CCN(C(=O)c3ccncc3)CC2)C1 | x | n | x | x | x | n
Cc1cccc(OCCn2c(=O)sc3ccccc32)c1 | 2.82µM | 12.6µM | 10.7µM | u | u | n
Cc1cccc(NC(=O)Cc2ccc(-c3ccccc3)cc2)n1 | n | x | u | n | n | x
CC1C(=O)NN=C1C(=O)N/N=C\c1ccc(O)cc1O (configuration not stated) | n | n | 17µM | n | n | n
COc1ccc(/C=N/N=C/c2ccc(OC)c(O)c2)cc1O | n | n | 23.9µM | n | n | n
COc1ccc(/C=N/Nc2ncnc(Cl)c2N)cc1OC | n | n | 21µM | n | n | n
O=C(N/N=C/c1ccc(F)cc1)c1sccc1OCc1ccc(F)cc1 | n | n | 9.5µM | n | n | n
Cc1cccc(C(=O)Nc2ccc(O)cc2C(=O)O)c1 | n | n | 21.3µM | n | n | n
Fc1ccc(-c2cn3ccccc3n2)cc1 | 0.56µM | x | 2.7µM | 0.71µM | u | x
Cc1ccc(-n2cc(CNC(C)c3cnn(C)c3C)c(-c3ccc(F)cc3)n2)cc1 (configuration not stated) | n | x | 15.1µM | n | n | x
COc1ccc(-c2cc(C(=O)Nc3ccc4c(c3)OCO4)no2)cc1OC | n | n | n | n | n | x
N#C/C(=C(/O)CSc1ccccn1)c1nc2ccccc2s1 | n | n | 21µM | n | n | n
O=C1NC(=O)/C(=C\c2ccccc2OCc2ccccc2)S1 | n | n | 27µM | n | n | n
COc1cccc(NC(=O)CC(=O)Nc2ccc3nc4n(c(=O)c3c2)CCCCC4)c1 | x | n | n | x | x | x
CCc1ccccc1NC(=O)C1CCN(c2cnccn2)CC1 | n | x | n | n | n | x
